# Among all 360,000 compounds or so, about 4,200 (1.2%) were called active. The sample holds actives, similar compounds and a random draw of the others, so the mix is not that of the screen. A number with no mark means an inactive call.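 Rule for the calls: active = mean replicate inhibition at least 60% with every replicate also reaching 60%; inconclusive = only one of the two criteria is met; inactive = mean below 60% and not all replicates reaching 60%.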
# Assay: inhibitors of PAX8-driven TPO luciferase reporter, primary screen, RMG-I cells, single concentration (AID 652154);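 note: luciferase light reporting Pax8 driven TPO promoter activity; plate controls were median of neutral control wells for no effect and mitoxantrone controls for full effect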
# Conditions: SteadyGlo, 24 h, at 12.6 µM, stronger effect = higher value
row,Structure (SMILES),inhibition
1,OC[C@@H]1CN(Cc2cccs2)C[C@H](n2cnc3c(NC4CCCC4)ncnc32)O1,-6.69%
2,CC[C@]1(O)C[C@@H]2CN(CCc3c([nH]c4ccccc34)[C@@](C(=O)OC)(c3cc4c(cc3OC)N(C)[C@H]3[C@@](O)(C(=O)OC)[C@H](OC(C)=O)[C@]5(CC)C=CCN6CC[C@]43[C@@H]65)C2)C1,94.6% (active)
3,C[C@H](CO)N1C[C@H](C)[C@@H](CN(C)C(=O)Nc2ccc3c(c2)OCO3)Oc2ccc(NC(=O)NC3CCCCC3)cc2CC1=O,-23.2%
4,Cc1ccc(S(=O)(=O)N(C)C[C@@H]2OCCCC[C@@H](C)Oc3ccc(NS(=O)(=O)c4ccccc4)cc3C(=O)N([C@H](C)CO)C[C@@H]2C)cc1,-6.72%
5,Cn1cnc(S(=O)(=O)N2C[C@@H](O)COC[C@@H]3O[C@H](CC(=O)NCc4ccc(F)cc4)CC[C@H]32)c1,-3.38%
6,CC(C)(COC(=O)Nc1ccccc1)COC(=O)Nc1ccccc1,-10.7%
7,Cc1cc(C(=O)Nc2cccc3c2O[C@@H](CN(C)C(=O)Nc2ccc(F)cc2)[C@H](C)CN([C@@H](C)CO)C3=O)n(C)n1,7.05%
8,CO[C@H]1CN(C)C(=O)c2ccc(NC(=O)C3CC3)cc2OC[C@@H](C)N(C(=O)CN2CCOCC2)C[C@H]1C,8.74%
9,O=C(Nc1ccccc1)N[C@@H]1CC[C@H](CCNS(=O)(=O)c2ccccc2F)O[C@@H]1CO,-8.59%
10,S=c1[nH]nc(-c2cccnc2)n1/N=C/C(Cl)=C\c1ccccc1,72.4% (active)
11,CCC(=O)N(C)C[C@@H]1Oc2cc(-c3ccccc3OC)ccc2S(=O)(=O)N([C@H](C)CO)C[C@H]1C,-9.48%
12,C[C@@H](O)C#Cc1ccc([C@@H]2[C@H]3CN(S(=O)(=O)c4ccccc4)CCCCN3[C@H]2CO)cc1,-13.8%
13,O=c1ccc2c(-c3ccccc3S(=O)(=O)O)c3ccc(O)c(O)c3oc-2c1O,65.9% (active)
14,C[C@H](CO)N1C[C@H](C)[C@@H](CN(C)Cc2ccc(Cl)c(Cl)c2)Oc2ccc(NC(=O)Nc3ccc(C(F)(F)F)cc3)cc2CC1=O,99.1% (active)
15,COCC(=O)Nc1ccc2c(c1)C(=O)N(C)C[C@@H](OC)[C@@H](C)CN(C(=O)Cc1ccccn1)[C@@H](C)CO2,-15.1%
16,Cc1noc(C)c1S(=O)(=O)N(C)C[C@@H]1OCCCC[C@@H](C)Oc2ccc(NC(=O)Nc3ccccc3)cc2C(=O)N([C@H](C)CO)C[C@@H]1C,4.8%
17,O=C(NCc1nnnn1-c1ccc(Cl)cc1)c1ccc2c(c1)OCO2,2.39%
18,Cc1ccccc1-c1n[nH]c(=S)n1/N=C/c1ccc(-c2ccccc2Br)o1,-5.71%
19,COc1cccc(-c2ccc([C@@H]3[C@@H](CO)N(C(=O)c4ccccn4)[C@H]3C#N)cc2)c1,-77.2%
20,Cc1ccc(S(=O)(=O)CCC(=O)Nc2nnc(CC(C)C)s2)cc1,82.8% (active)
21,C[C@H](CO)N1C[C@H](C)[C@@H](CN(C)Cc2ccc3c(c2)OCO3)OCCCC[C@H](C)Oc2ccc(NC(=O)Nc3ccc(C(F)(F)F)cc3)cc2C1=O,36.6%
22,C/C=C/c1ccccc1[C@@H]1[C@@H](CO)N(S(=O)(=O)c2cccc(F)c2)[C@H]1C#N,-12.9%
23,COc1ccc(CN2[C@H](CO)[C@@H]3c4ccccc4N(C(=O)C4CC4)C[C@@H]32)cc1,5.67%
24,COc1ccc2[nH]c(C(=O)N/N=C/c3cc(OC)c(OC)c(OC)c3)cc2c1,85.3% (active)
25,C[C@H]1CN([C@@H](C)CO)C(=O)Cc2cc(NC(=O)Nc3ccc(F)cc3)ccc2O[C@H]1CN(C)C(=O)Nc1ccc(C(F)(F)F)cc1,59.7%

row,Structure (SMILES),inhibition
1,C[C@H]1CN([C@@H](C)CO)C(=O)Cc2cc(NS(=O)(=O)c3ccc(F)cc3)ccc2O[C@H]1CN(C)Cc1ccc(C(F)(F)F)cc1,-55.2%
2,C[C@@H]1CN([C@H](C)CO)C(=O)c2cccc(NC(=O)c3nc4ccccc4s3)c2O[C@@H]1CN(C)C,-13.2%
3,C[C@@H]1CN([C@@H](C)CO)C(=O)c2cccc(NC(=O)CCCCCC(=O)Nc3ccccc3N)c2O[C@H]1CN(C)C(=O)Nc1ccccc1,-12.6%
4,CCCN(C)C[C@H]1Oc2cc(C#CCC3CCCC3)ccc2S(=O)(=O)N([C@@H](C)CO)C[C@@H]1C,2%
5,O=C(C[C@H]1C[C@H]2c3cc(NC(=O)C4CCC4)ccc3O[C@H]2[C@@H](CO)O1)NCc1ccc(Cl)cc1,-5.09%
6,CC(=O)N1[C@@H](CO)[C@@H](c2ccccc2)[C@@H]1CN(C)C(=O)CN1CCOCC1,12.7%
7,Oc1c(Cl)cc(Cl)c(Cl)c1Cc1c(O)c(Cl)cc(Cl)c1Cl,107% (active)
8,Cc1ccc(S(=O)(=O)Nc2ccc3c(c2)C(=O)N([C@@H](C)CO)C[C@@H](C)[C@H](CN(C)Cc2ccc(C(F)(F)F)cc2)O3)cc1,10.1%
9,C[C@@H]1CN([C@H](C)CO)C(=O)c2c(c3ccccc3n2C)-c2ccccc2CO[C@H]1CN(C)S(=O)(=O)c1ccccc1F,40.5%
10,C[C@@H]1CN([C@H](C)CO)C(=O)c2cc(NS(=O)(=O)c3cccs3)ccc2O[C@@H](C)CCCCO[C@H]1CN(C)Cc1ccc(C(F)(F)F)cc1,96.8% (active)
11,CN(C)CC#Cc1ccc([C@@H]2[C@H](CO)N3CCCCN(C(=O)NC4CCCC4)C[C@@H]23)cc1,6.59%
12,COc1ccc(S(=O)(=O)N(C)C[C@H]2OCCCC[C@@H](C)Oc3ccc(NC(=O)NC(C)C)cc3C(=O)N([C@H](C)CO)C[C@H]2C)cc1,17%
13,O=C(C(=O)N1CCC(CNC(=O)c2cccnc2Cl)CC1)c1cccs1,-11.9%
14,CCNC(=O)C[C@H]1CC[C@@H]2[C@H](COC[C@H](O)CN2S(=O)(=O)c2ccc(Oc3ccccc3)cc2)O1,-12.7%
15,C[C@@H]1CN([C@H](C)CO)C(=O)c2cccc(NC(=O)c3nc4ccccc4s3)c2O[C@H]1CN(C)S(=O)(=O)c1ccc(Cl)cc1,66.2% (active)
16,O=C(C[C@H]1CC[C@@H]2[C@H](COC[C@@H](O)CN2C(=O)Nc2ccc(C(F)(F)F)cc2)O1)NCCc1ccncc1,-6.11%
17,CN1CCN(C(=O)Cn2c(C(F)(F)F)nc3ccccc32)CC1,1.81%
18,C[C@H](CO)N1C[C@H](C)[C@H](CN(C)Cc2ccc(C(F)(F)F)cc2)OCCCC[C@H](C)Oc2ccc(NS(=O)(=O)c3ccc(Cl)cc3)cc2C1=O,19.1%
19,C[C@@H]1CCCCO[C@H](CN(C)S(=O)(=O)c2ccc(Cl)cc2)[C@H](C)CN([C@@H](C)CO)C(=O)c2cc(NS(=O)(=O)c3cccs3)ccc2O1,35.2%
20,CN(C[C@@H]1[C@H](c2ccccc2)[C@@H](CO)N1Cc1ccccn1)S(C)(=O)=O,-9.74%
21,O=C(NCCc1ccccc1)c1cccc(NC(=O)c2ccccc2)c1,-77.4%
22,COCC(=O)N(C)C[C@H]1[C@@H](c2ccc(-c3cccnc3)cc2)[C@H](CO)N1C(C)=O,0.314%
23,O=C(NC1=CC(=O)c2ccccc2C1=O)c1ccccc1,99.2% (active)
24,O=C(C[C@@H]1C[C@@H]2c3cc(NS(=O)(=O)c4ccccc4)ccc3O[C@@H]2[C@@H](CO)O1)NC1CCCCC1,15.4%

# — PubChem BioAssay AID652154 (Broad Institute, 2013)
